Laboratory results published in PubChem BioAssay (NCATS).
Inconclusive results are not listed. The source made the active and inactive calls. The call rests on the fitted dose curve; in most records, active means well fitted curve in the direction sought with a large enough effect; inconclusive means small, poorly fitted or top-dose-only effect, or another doubt; inactive means no such curve, though single readings can be large; an effect the other way counts as inactive or inconclusive.

Key:
[1] = qHTS of pediatric cancer cell lines to identify multiple opportunities for drug repurposing: Primary screen for Saos-2 cells (AID 1347097); further: nearly all actives have a fitted effect of over 40% in size; further: potency means the concentration at half of the fitted maximal effect
Summary of the method: (§1)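 ATP-based luminescence (CellTiter-Glo) quantifies viability after a 48-hour exposure. Compounds are dosed across 8 or 11 final concentrations; DMSO and 2.3 µM bortezomib serve as controls.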

[2] = qHTS of pediatric cancer cell lines to identify multiple opportunities for drug repurposing: Primary screen for NB1643 cells (AID 1347099); further: nearly all actives have a fitted effect of over 50% in size; further: potency means the concentration at half of the fitted maximal effect
Summary of the method: as §1

[3] = qHTS of pediatric cancer cell lines to identify multiple opportunities for drug repurposing: Primary screen for LAN-5 cells (AID 1347100); further: potency means the concentration at half of the fitted maximal effect
Summary of the method: (§2)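 Viability after 48 h compound treatment at 37C, 500-1,000 cells/well, read as ATP luminescence with CellTiter-Glo. Primary screens used 11-point (MIPE, 0.78 nM-46 µM) or 8-point (NPC, 0.59 nM-46 µM) final concentrations; follow-up screens used 11-point dilutions.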

[4] = qHTS of pediatric cancer cell lines to identify multiple opportunities for drug repurposing: Primary screen for Rh18 cells (AID 1347102); further: nearly all actives have a fitted effect of over 65% in size; further: potency means the concentration at half of the fitted maximal effect
Summary of the method: as §2

[5] = qHTS of pediatric cancer cell lines to identify multiple opportunities for drug repurposing: Primary screen for MG 63 (6-TG R) cells (AID 1347105); further: nearly all actives have a fitted effect of over 50% in size; further: potency means the concentration at half of the fitted maximal effect
Summary of the method: as §1

[6] = qHTS of pediatric cancer cell lines to identify multiple opportunities for drug repurposing: Primary screen for control Hh wild type fibroblast cells (AID 1347106); further: nearly all actives have a fitted effect of over 55% in size; further: potency means the concentration at half of the fitted maximal effect
Summary of the method: as §2

[7] = qHTS of pediatric cancer cell lines to identify multiple opportunities for drug repurposing: Primary screen for Rh30 cells (AID 1347107); further: nearly all actives have a fitted effect of over 75% in size; further: potency means the concentration at half of the fitted maximal effect
Summary of the method: as §2

[8] = qHTS of pediatric cancer cell lines to identify multiple opportunities for drug repurposing: Primary screen for BT-12 cells (AID 1347101); further: nearly all actives have a fitted effect of over 25% in size; further: potency means the concentration at half of the fitted maximal effect
Summary of the method: (§3)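 Cells (500-1,000/well) rested 5 h, then received compounds for 48 h; metabolically active cells were measured by CellTiter-Glo luminescence. Final concentrations spanned up to 46 µM (MIPE, 11-point) or 0.59 nM-46 µM (NPC, 8-point) in primary screens, 11-point in follow-ups.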

[9] = qHTS of pediatric cancer cell lines to identify multiple opportunities for drug repurposing: Primary screen for RD cells (AID 1347104); further: nearly all actives have a fitted effect of over 55% in size; further: potency means the concentration at half of the fitted maximal effect
Summary of the method: as §1

[10] = qHTS of pediatric cancer cell lines to identify multiple opportunities for drug repurposing: Primary screen for OHS-50 cells (AID 1347103); further: nearly all actives have a fitted effect of over 40% in size; further: potency means the concentration at half of the fitted maximal effect
Summary of the method: as §3

[11] = qHTS of pediatric cancer cell lines to identify multiple opportunities for drug repurposing: Primary screen for Rh41 cells (AID 1347108); further: nearly all actives have a fitted effect of over 70% in size; further: potency means the concentration at half of the fitted maximal effect
Summary of the method: as §1

[12] = qHTS of pediatric cancer cell lines to identify multiple opportunities for drug repurposing: Confirmatory screen for NB1643 cells (AID 1347109); further: potency means the concentration at half of the fitted maximal effect; nearly all actives have a fitted effect of over 45% in size
Summary of the method: as §2

[13] = qHTS of pediatric cancer cell lines to identify multiple opportunities for drug repurposing: Confirmatory screen for A673 cells (AID 1347110); conditions: A673 Ewing sarcoma cell viability; further: potency means the concentration at half of the fitted maximal effect; nearly all actives have a fitted effect of over 65% in size
Summary of the method: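 Cells plated at 500-1,000/well were treated five hours later with multi-point dilutions up to 46 µM final. After two days, CellTiter-Glo was added and luminescence read.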

[14] = qHTS of pediatric cancer cell lines to identify multiple opportunities for drug repurposing: Confirmatory screen for SK-N-MC cells (AID 1347111); conditions: SK-N-MC cell viability;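 further: potency means the concentration at half of the fitted maximal effect; cells exposed to compound for 48 h before the readout; nearly all actives have a fitted effect of over 70% in size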
Summary of the method: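 SK-N-MC cells at 500-1,000 cells/well in growth media were pre-incubated 5 h, then exposed to compounds at 11-point dilutions for 48 h at 37 degrees C, 5% CO2. Viability was read as CellTiter-Glo luminescence.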

[15] = qHTS of pediatric cancer cell lines to identify multiple opportunities for drug repurposing: Confirmatory screen for BT-12 cells (AID 1347112); further: potency means the concentration at half of the fitted maximal effect; nearly all actives have a fitted effect of over 55% in size
Summary of the method: as §2

[16] = qHTS of pediatric cancer cell lines to identify multiple opportunities for drug repurposing: Confirmatory screen for LAN-5 cells (AID 1347113); further: potency means the concentration at half of the fitted maximal effect; nearly all actives have a fitted effect of over 65% in size
Summary of the method: as §2

[17] = qHTS of pediatric cancer cell lines to identify multiple opportunities for drug repurposing: Confirmatory screen for NB-EBc1 cells (AID 1347115); further: potency means the concentration at half of the fitted maximal effect; nearly all actives have a fitted effect of over 45% in size
Summary of the method: as §2

[18] = qHTS of pediatric cancer cell lines to identify multiple opportunities for drug repurposing: Confirmatory screen for DAOY cells (AID 1347114); further: potency means the concentration at half of the fitted maximal effect; nearly all actives have a fitted effect of over 65% in size
Summary of the method: (§4)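 Viability measured as metabolically active cells via CellTiter-Glo luminescence following 48 hours of compound exposure, 11-point dilutions in confirmatory testing. 500-1,000 cells/well plated 5 hours before dosing; controls were DMSO and 2.3 µM bortezomib.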

[19] = qHTS of pediatric cancer cell lines to identify multiple opportunities for drug repurposing: Confirmatory screen for SJ-GBM2 cells (AID 1347116); further: potency means the concentration at half of the fitted maximal effect; nearly all actives have a fitted effect of over 60% in size
Summary of the method: as §4

[20] = qHTS of pediatric cancer cell lines to identify multiple opportunities for drug repurposing: Primary screen for SK-N-SH cells (AID 1347098)
Summary of the method: as §3

Measured: Potency

COc1ccc(-c2cc(=S)ss2)cc1
inactive: [1] | [2] | [3] | [4] | [5] | [6] | [7]

Cc1[nH]cnc1CN1CCc2c(c3ccccc3n2C)C1=O
inactive: [1] | [2] | [3] | [8] | [4] | [9] | [5] | [6] | [7]

C[N+]1(C)[C@@H]2CC(OC(=O)[C@H](CO)c3ccccc3)C[C@H]1[C@@H]1O[C@@H]12 (stereo partly specified)
inactive: [1] | [2] | [3] | [8] | [4] | [10] | [5] | [6] | [7] | [11]

O=C(O)c1ccccc1Nc1cccc(C(F)(F)F)c1
inactive: [1] | [2] | [3] | [8] | [4] | [10] | [5] | [6] | [7] | [11]

CC(N)C(=O)OC(C)(C)Cc1ccc(Cl)cc1 (stereo unspecified)
inactive: [1] | [2] | [3] | [8] | [4] | [5] | [6] | [7]

S=c1[nH]c2ccccc2s1
inactive: [1] | [3] | [8] | [4] | [10] | [5] | [6] | [7]

O=C(Nc1ccc(C(=O)O)c(O)c1)c1ccccc1
inactive: [1] | [2] | [3] | [8] | [4] | [10] | [5] | [6] | [7] | [11]

N=C(N)N
inactive: [1] | [2] | [3] | [8] | [4] | [10] | [5] | [6] | [7]

[O-][n+]1ccccc1SSc1cccc[n+]1[O-]
active: [1] 0.092 µM | [2] 0.092 µM | [8] 0.12 µM | [4] 0.517 µM | [10] 0.338 µM | [9] 0.0731 µM | [5] 0.184 µM | [6] 11.6 µM | [12] 1.15 µM | [13] 1.62 µM | [14] 0.456 µM | [15] 3.23 µM | [16] 0.288 µM | [17] 2.57 µM

CC1(C)S[C@@H]2[C@H](NC(=O)[C@H](N)c3ccccc3)C(=O)N2[C@H]1C(=O)O
inactive: [1] | [2] | [3] | [8] | [4] | [10] | [5] | [6] | [7]

CCCCCCCC/C=C/C(=O)O
inactive: [1] | [3] | [8] | [4] | [10] | [9] | [5] | [6] | [7] | [11]

COC(=O)c1nc(Cl)c(Cl)nc1N
active: [1] 2.37 µM | [3] 3.35 µM | [8] 2.19 µM | [4] 23.7 µM | [10] 0.872 µM | [5] 8.41 µM | [7] 21.1 µM | [11] 3.76 µM | [12] 3.69 µM | [13] 0.293 µM | [14] 1.17 µM | [15] 2.08 µM | [16] 3.29 µM | [18] 1.65 µM | [17] 16.5 µM | [19] 2.08 µM
inactive: [6]

Cc1c(Nc2ncccc2C(=O)O)cccc1C(F)(F)F
inactive: [1] | [2] | [3] | [8] | [4] | [10] | [6] | [7]

CCCCCCOc1ccccc1C(N)=O
inactive: [1] | [2] | [3] | [4] | [9] | [5] | [6] | [7]

CCCCCCCCCCCCOCCO
inactive: [1] | [2] | [3] | [8] | [4] | [10] | [5] | [6] | [7] | [11]

CN1CCN(c2cc3c(nn2)Oc2ccccc2N3C)CC1
inactive: [1] | [2] | [3] | [8] | [4] | [9] | [5] | [6] | [7] | [11]

CCCCC1C(=O)N(c2ccccc2)N(c2ccc(O)cc2)C1=O (stereo unspecified)
active: [1] 16.8 µM | [2] 6.68 µM | [3] 5.96 µM | [8] 5.5 µM | [4] 8.41 µM | [10] 11 µM | [9] 6.68 µM | [5] 21.1 µM | [11] 5.96 µM
inactive: [6]

Nc1cc(-c2ccncc2)c[nH]c1=O
inactive: [1] | [2] | [8] | [4] | [10] | [9] | [5] | [6] | [7] | [11]

CC(C(=O)O)c1ccc2c(c1)[nH]c1ccc(Cl)cc12 (stereo unspecified)
inactive: [1] | [2] | [3] | [8] | [4] | [10] | [5] | [6] | [7]

CN(C)CCn1nnnc1SCC1=C(C(=O)O)N2C(=O)[C@@H](NC(=O)Cc3csc(N)n3)[C@H]2SC1
inactive: [1] | [2] | [3] | [8] | [4] | [10] | [5] | [6] | [7]

CCCC(=O)OC[C@@H](OC(=O)CCC)[C@@H](OC(=O)CCC)[C@H](Cn1c2nc(=O)[nH]c(=O)c-2nc2cc(C)c(C)cc21)OC(=O)CCC
inactive: [20] | [2] | [5] | [6] | [7]
active: [8] 27.6 µM
